Results from PubChem BioAssay (Tox21).
Records with an inconclusive call do not appear. Activity calls are given as the source filed them. Unless noted, calls come from the whole dose curve.

Columns and labels:
[1] = Nuclear factor erythroid 2-related factor 2/antioxidant responsive element (Nrf2/ARE) small molecule agonists: qHTS cell viability counter screen in human keratinocytes (AID 1919968; active = well fitted curve in the direction sought with a large enough effect in the repeat runs; an effect the other way counts as inactive or inconclusive; note: nearly all actives have a fitted effect of over 55% in size)
Summary of the method: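 KeratinoSens cells (HaCaT keratinocytes stably carrying an ARE-luciferase reporter) were seeded at 1,500 cells/well and rested 5 h at 37 C/5% CO2. They were then exposed to compounds in DMSO for 23 h. Viability was read by CellTiter-Fluor fluorescence after 1 h.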

[2] = Nuclear factor erythroid 2-related factor 2/antioxidant responsive element (Nrf2/ARE) small molecule agonists: luciferase reporter gene qHTS assay in human keratinocytes (AID 1919969); note: nearly all actives have a fitted effect of over 35% in size
[3] = molecular target: Gonadotropin-releasing hormone receptor (Homo sapiens) (UniProt P30968); assay: Human gonadotropin-releasing hormone receptor (GnRHR) small molecule agonists, calcium flux assay in GnRHR-HEK293 cells (AID 1920063); note: nearly all actives have a fitted effect of over 35% in size
Chain of Gonadotropin-releasing hormone receptor (Homo sapiens) (P30968 whole entry, looked up): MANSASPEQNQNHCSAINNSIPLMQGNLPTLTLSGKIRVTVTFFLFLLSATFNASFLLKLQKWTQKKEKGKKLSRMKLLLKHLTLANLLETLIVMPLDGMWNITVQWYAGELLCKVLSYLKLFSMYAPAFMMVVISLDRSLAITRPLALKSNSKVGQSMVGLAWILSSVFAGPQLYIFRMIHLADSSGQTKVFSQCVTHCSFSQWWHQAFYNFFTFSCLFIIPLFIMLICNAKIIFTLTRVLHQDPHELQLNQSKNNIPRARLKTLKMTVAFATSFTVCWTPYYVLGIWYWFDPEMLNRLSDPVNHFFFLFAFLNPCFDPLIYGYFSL
Summary of the method: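 HEK293 cells stably expressing human GnRHR were plated 18 h at 37 °C, loaded with calcium dye 1 h at 37 °C, then given compound in agonist mode; fluorescence (Ex/Em 480/540) read kinetically for 3 min at 1 s intervals.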

[4] = molecular target: KiSS-1 receptor (Homo sapiens) (UniProt Q969F8); assay: Human kisspeptin (KISS1R) small molecule agonists, calcium flux assay in KISS1R-HEK293 cells (AID 1920064; active = well fitted curve in the direction sought with a large enough effect in the repeat runs; an effect the other way counts as inactive or inconclusive)
Chain of KiSS-1 receptor (Homo sapiens) (Q969F8 whole entry, looked up): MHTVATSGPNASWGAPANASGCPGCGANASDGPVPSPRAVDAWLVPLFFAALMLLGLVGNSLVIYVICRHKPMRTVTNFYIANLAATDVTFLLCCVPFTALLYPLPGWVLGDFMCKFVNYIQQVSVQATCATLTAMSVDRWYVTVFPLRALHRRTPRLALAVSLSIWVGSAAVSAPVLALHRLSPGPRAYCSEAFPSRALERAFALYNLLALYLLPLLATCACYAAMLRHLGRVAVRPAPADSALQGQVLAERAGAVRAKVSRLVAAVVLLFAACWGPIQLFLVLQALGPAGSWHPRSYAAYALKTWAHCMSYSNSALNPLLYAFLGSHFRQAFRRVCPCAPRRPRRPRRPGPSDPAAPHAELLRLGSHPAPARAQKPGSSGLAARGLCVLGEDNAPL
Summary of the method: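 HEK293 cells stably expressing human KISS1R were plated 18 h at 37 °C, loaded with calcium dye for 1 h at 37 °C, then given compound by pin tool. Fluorescence (Ex/Em 480/540) was read kinetically for 3 min.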

[5] = G protein-coupled receptor (GPCR) small molecule agonists, calcium flux assay: HEK293 wild type cell line counter screen (AID 1920065)
Summary of the method: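 Cells were plated and cultured 18 h at 37 C/5% CO2, then loaded with calcium dye for 1 h at 37 C. Compounds in DMSO were pin-transferred in agonist mode, and fluorescence (Ex/Em 480/540) was read kinetically for 3 min at 1 s intervals.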

[6] = p53 small molecule agonists, cell-based qHTS assay with human liver microsomes (AID 1963577);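 note: p53 response element beta-lactamase reporter cells with liver microsomes plus NADPH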
Summary of the method: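 In this qHTS, p53 response-element beta-lactamase cells receive test compound together with a microsome/NADPH activating system (0.5 mg/mL final each) and are incubated 16 h at 37 C before LiveBLAzer fluorescence detection.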

[7] = p53 small molecule agonists, cell-based qHTS assay with rat liver microsomes (AID 1963578)
Summary of the method: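 Agonist mode in p53RE-bla reporter cells, with compounds co-incubated 16 h at 37 C alongside 0.5 mg/mL rat liver microsomes and 0.5 mg/mL NADPH (final), followed by a 2 h LiveBLAzer detection step.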

[8] = p53 small molecule agonists, cell-based qHTS assay with human liver microsomes: qHTS cell viability counter screen (AID 1963579); note: nearly all actives have a fitted effect of over 45% in size
Summary of the method: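 Metabolically activated exposure: compounds, human liver microsomes and NADPH (0.5 mg/mL final apiece) were added to p53RE-bla cells seeded 5 h earlier, left 16 h at 37 C, and then assessed for viability by CellTiter-Glo luminescence.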

[9] = p53 small molecule agonists, cell-based qHTS assay with rat liver microsomes: qHTS cell viability counter screen (AID 1963580); note: nearly all actives have a fitted effect of over 45% in size
Summary of the method: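 Viability is assessed in parallel with the p53 reporter read: HCT-116 p53RE-bla cells receive compounds plus rat microsomes and NADPH (0.5 mg/mL final apiece), incubate 16 h at 37 C, and then CellTiter-Glo luminescence is recorded.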

[10] = p53 small molecule agonists, cell-based qHTS assay: qHTS cell viability counter screen (AID 1963581); note: nearly all actives have a fitted effect of over 45% in size
Summary of the method: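 p53RE-bla HCT-116 cells were exposed to compounds for 16 h at 37 C; after the beta-lactamase FRET read in the same wells, CellTiter-Glo was added and luminescence (intracellular ATP) read after 30 min at room temperature.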

[11] = p53 small molecule agonists, cell-based qHTS assay (AID 1963582; active = well fitted activation curve with a large enough effect in the signal ratio in the repeat runs, not every such curve was filed as active; the % refers to the signal ratio)
Summary of the method: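 p53RE-bla beta-lactamase reporter cells rested 5 h at 37 C/5% CO2, then received compounds in DMSO by pin transfer and were incubated 16 h at 37 C. LiveBLAzer B/G FRET substrate was loaded for 2 h at room temperature before fluorescence reading.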

[12] = molecular target: 5-hydroxytryptamine receptor 2A (Homo sapiens) (UniProt P28223); assay: 5-hydroxytryptamine receptor 2A (HTR2A) small molecule antagonists, cell-based qHTS assay (AID 1963586); note: nearly all actives have a fitted effect of over 45% in size
Chain of 5-hydroxytryptamine receptor 2A (Homo sapiens) (P28223 whole entry, looked up): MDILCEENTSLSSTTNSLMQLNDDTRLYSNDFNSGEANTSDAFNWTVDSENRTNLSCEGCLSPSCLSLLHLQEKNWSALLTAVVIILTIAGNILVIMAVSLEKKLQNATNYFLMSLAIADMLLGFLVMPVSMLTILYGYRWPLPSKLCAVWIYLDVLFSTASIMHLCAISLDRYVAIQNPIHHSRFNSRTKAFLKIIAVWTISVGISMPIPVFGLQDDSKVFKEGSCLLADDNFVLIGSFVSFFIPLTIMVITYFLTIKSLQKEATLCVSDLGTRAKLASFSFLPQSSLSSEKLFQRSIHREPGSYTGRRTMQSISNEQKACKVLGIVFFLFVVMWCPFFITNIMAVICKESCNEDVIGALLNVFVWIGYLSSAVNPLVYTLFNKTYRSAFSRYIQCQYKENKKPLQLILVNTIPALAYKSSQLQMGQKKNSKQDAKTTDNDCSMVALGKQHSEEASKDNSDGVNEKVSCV
Summary of the method: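 Antagonist-mode intracellular calcium assay: DOI (4 nM) added after 5 min compound pre-incubation at room temperature to dye-loaded HTR2A-CHO cells. Fluorescence followed for 3 min, sampled every second.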

[13] = molecular target: 5-hydroxytryptamine receptor 2A (Homo sapiens) (UniProt P28223); assay: 5-hydroxytryptamine receptor 2A (HTR2A) small molecule agonists, cell-based qHTS assay (AID 1963587); note: nearly all actives have a fitted effect of over 30% in size
Summary of the method: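 CHO cells stably expressing human HTR2A, plated 18 h, loaded with calcium dye 1 h at 37 C. Agonist mode: compounds added and intracellular calcium fluorescence recorded kinetically for 2 min at 1 sec intervals.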

[14] = molecular target: Muscarinic acetylcholine receptor M1 (Homo sapiens) (UniProt P11229); assay: Cholinergic receptor muscarinic 1 (CHRM1) small molecule antagonists, cell-based qHTS assay (AID 1963588); note: nearly all actives have a fitted effect of over 40% in size
Chain of Muscarinic acetylcholine receptor M1 (Homo sapiens) (P11229 whole entry, looked up): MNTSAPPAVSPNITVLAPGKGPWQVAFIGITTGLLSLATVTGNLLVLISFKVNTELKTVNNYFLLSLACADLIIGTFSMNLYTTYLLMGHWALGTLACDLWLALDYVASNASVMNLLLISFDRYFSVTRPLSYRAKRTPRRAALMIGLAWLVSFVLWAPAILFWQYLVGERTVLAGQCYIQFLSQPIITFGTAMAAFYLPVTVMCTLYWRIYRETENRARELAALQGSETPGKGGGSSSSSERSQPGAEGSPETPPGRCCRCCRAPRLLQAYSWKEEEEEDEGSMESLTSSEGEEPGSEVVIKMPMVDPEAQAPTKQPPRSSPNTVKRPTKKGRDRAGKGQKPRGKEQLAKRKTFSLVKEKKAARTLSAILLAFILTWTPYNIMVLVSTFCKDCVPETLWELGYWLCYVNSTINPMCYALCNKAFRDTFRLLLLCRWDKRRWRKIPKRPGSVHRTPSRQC
Summary of the method: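 CHRM1-CHO calcium-flux assay, antagonist mode. Cells were seeded 18 h, dye-loaded 1 h at 37 C and given compound for 5 min at RT, then acetylcholine was added at 50nM. FDSS fluorescence was read 3 min; 15 concentrations, three runs.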

[15] = molecular target: Muscarinic acetylcholine receptor M1 (Homo sapiens) (UniProt P11229); assay: Cholinergic receptor muscarinic 1 (CHRM1) small molecule agonists, cell-based qHTS assay (AID 1963589); note: nearly all actives have a fitted effect of over 35% in size
Summary of the method: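 CHO cells stably expressing human CHRM1, seeded 18 h at 37 C/5% CO2, dye-loaded 1 h at 37 C, then given compound in agonist mode; intracellular calcium fluorescence read kinetically at 1 s intervals. Fifteen concentrations, three independent runs.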

[16] = cAMP Responsive Elements (CRE) small molecule agonists, cell-based qHTS assay (AID 1963590)
Summary of the method: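 CRE-bla HEK 293T cells in DMEM with 10% dialyzed FBS, NEAA, pyruvate and 25 mM HEPES were plated 18 h at 37 C/5% CO2, then exposed to compounds in DMSO for 3 h before LiveBLAzer B/G FRET substrate addition.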

[17] = cAMP Responsive Elements (CRE) small molecule antagonists, cell-based qHTS assay (AID 1963591; active = well fitted inhibition curve with a large enough effect in the signal ratio in the repeat runs, not every such curve was filed as active; the % refers to the signal ratio)
Summary of the method: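 CRE-bla HEK293T cells were plated 18 h at 37 °C/5% CO2, pinned with compound in DMSO, then stimulated with NKH477 at 0.25 uM final for 3 h. LiveBLAzer B/G FRET substrate was added and plates incubated 2 h at room temperature.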

[18] = molecular target: Beta-2 adrenergic receptor (Homo sapiens) (UniProt P07550); assay: Adrenergic beta2 receptor (ADRB2) small molecule antagonists, cell-based qHTS assay (AID 1963592); note: series mostly up to about 92 µM; nearly all actives have a fitted effect of over 50% in size
Chain of Beta-2 adrenergic receptor (Homo sapiens) (P07550 whole entry, looked up): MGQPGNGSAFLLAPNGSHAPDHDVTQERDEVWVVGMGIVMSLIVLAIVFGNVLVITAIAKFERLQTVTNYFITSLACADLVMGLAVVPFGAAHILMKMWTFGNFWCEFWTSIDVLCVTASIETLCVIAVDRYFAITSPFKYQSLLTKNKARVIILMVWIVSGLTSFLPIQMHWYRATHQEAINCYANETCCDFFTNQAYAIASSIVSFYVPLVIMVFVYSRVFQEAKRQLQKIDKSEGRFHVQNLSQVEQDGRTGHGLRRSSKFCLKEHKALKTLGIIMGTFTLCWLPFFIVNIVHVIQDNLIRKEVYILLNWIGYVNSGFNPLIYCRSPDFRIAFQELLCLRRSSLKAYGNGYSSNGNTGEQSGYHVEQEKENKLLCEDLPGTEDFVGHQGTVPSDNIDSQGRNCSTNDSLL
Summary of the method: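 Cells (CHO, stable ADRB2 overexpression) incubated 18-20hr at 37C; compounds added from DMSO; agonist mix (1nM isoproterenol, 100uM IBMX, 25uM Ro-20-1724) added; 0.5hr RT; d2-cAMP and anti-cAMP-cryptate added; 1hr RT; 665/615 nm read.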

[19] = molecular target: D(2) dopamine receptor (Homo sapiens) (UniProt P14416); assay: Dopamine D2 receptor (DRD2) small molecule agonists, cell-based qHTS assay (AID 1963594); note: nearly all actives have a fitted effect of over 35% in size
Chain of D(2) dopamine receptor (Homo sapiens) (P14416 whole entry, looked up): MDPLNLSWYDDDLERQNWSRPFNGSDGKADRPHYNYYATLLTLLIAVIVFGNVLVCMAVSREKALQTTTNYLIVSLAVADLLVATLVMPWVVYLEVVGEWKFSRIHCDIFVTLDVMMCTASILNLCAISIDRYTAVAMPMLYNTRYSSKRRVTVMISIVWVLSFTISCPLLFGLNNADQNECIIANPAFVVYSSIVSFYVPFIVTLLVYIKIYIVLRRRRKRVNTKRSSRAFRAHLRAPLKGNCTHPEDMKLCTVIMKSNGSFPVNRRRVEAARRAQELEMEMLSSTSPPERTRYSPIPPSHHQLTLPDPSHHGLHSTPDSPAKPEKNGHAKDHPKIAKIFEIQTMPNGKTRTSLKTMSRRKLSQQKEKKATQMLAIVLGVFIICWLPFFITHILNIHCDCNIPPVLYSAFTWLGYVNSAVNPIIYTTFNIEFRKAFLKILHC
Summary of the method: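 HEK293 cells stably expressing human DRD2, pre-treated with PDE inhibitor Ro20-1724 (0.1 mM final) and compound 10 min at room temperature, then stimulated with NKH477 (200nM […]) for 30 min. cAMP read by HTRF (665/620 nm).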

[20] = molecular target: D(2) dopamine receptor (Homo sapiens) (UniProt P14416); assay: Dopamine D2 receptor (DRD2) small molecule antagonists, cell-based qHTS assay (AID 1963595; active = well fitted inhibition curve with a large enough effect in the signal ratio in the repeat runs, with a control signal flat; the % refers to the signal ratio)
Summary of the method: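 DRD2-HEK293; 0.1 mM Ro20-1724; cpd 10 min RT; NKH477 200 nM + quinpirole 12 nM, 30 min RT; HTRF cAMP (cAMP-d2/anti-cAMP cryptate), 665/620 nm ratio after 1 h.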

Measured: Potency

Cc1ccc2c(n1)Oc1ccc(C(C)C(=O)OCC(=O)N(C)C)cc1C2 (configuration not stated)
inactive: [1] | [2] | [3] | [4] | [5] | [6] | [7] | [8] | [9] | [10] | [11] | [12] | [13] | [14] | [15] | [16] | [17] | [18] | [19] | [20]

O=C(CC(C(=O)OC1CCCCC1)S(=O)(=O)O)OC1CCCCC1 (configuration not stated)
inactive: [1] | [2] | [3] | [4] | [5] | [6] | [7] | [8] | [9] | [10] | [11] | [12] | [13] | [14] | [15] | [16] | [17] | [18] | [19] | [20]

CC(=O)Oc1c(C)c(C)c2c(c1C)CC[C@@](C)(CCC[C@H](C)CCC[C@H](C)CCCC(C)C)O2
inactive: [1] | [2] | [3] | [4] | [5] | [6] | [7] | [8] | [9] | [10] | [11] | [12] | [13] | [14] | [15] | [16] | [17] | [18] | [19] | [20]

CCCCCCCCCCO
inactive: [1] | [2] | [3] | [4] | [5] | [6] | [7] | [8] | [9] | [10] | [11] | [12] | [13] | [14] | [15] | [16] | [17] | [18] | [19] | [20]

CC(=O)c1ccc(O)cc1
inactive: [1] | [2] | [3] | [4] | [5] | [6] | [7] | [8] | [9] | [10] | [11] | [12] | [13] | [14] | [15] | [16] | [17] | [18] | [19] | [20]

C1N2CN3CN1CN(C2)C3
inactive: [1] | [2] | [3] | [4] | [5] | [6] | [7] | [8] | [9] | [10] | [11] | [12] | [13] | [14] | [15] | [16] | [17] | [18] | [19] | [20]

CCCCNC(N)=O
inactive: [1] | [2] | [3] | [4] | [5] | [6] | [7] | [8] | [9] | [10] | [11] | [12] | [13] | [14] | [15] | [16] | [17] | [18] | [19] | [20]

Cc1cc(=O)[nH]c(C(C)C)n1
inactive: [1] | [2] | [3] | [4] | [5] | [6] | [7] | [8] | [9] | [10] | [11] | [12] | [13] | [14] | [15] | [16] | [17] | [18] | [19] | [20]

NCCN1CCNCC1
inactive: [1] | [2] | [3] | [4] | [5] | [6] | [7] | [8] | [9] | [10] | [11] | [12] | [13] | [14] | [15] | [16] | [17] | [18] | [19] | [20]

CC(=O)C(C)C
inactive: [1] | [2] | [3] | [4] | [5] | [6] | [7] | [8] | [9] | [10] | [11] | [12] | [13] | [14] | [15] | [16] | [17] | [18] | [19] | [20]

C=CC(C)(C)C
inactive: [1] | [2] | [3] | [4] | [5] | [6] | [7] | [8] | [9] | [10] | [11] | [12] | [13] | [14] | [15] | [16] | [17] | [18] | [20]

CN1C(=O)CC[C@H]1c1cccnc1
inactive: [1] | [2] | [3] | [4] | [5] | [6] | [7] | [8] | [9] | [10] | [11] | [12] | [13] | [14] | [15] | [16] | [17] | [19] | [20]

CCOC(=O)c1ccc(O)cc1
inactive: [1] | [2] | [3] | [4] | [5] | [6] | [7] | [8] | [9] | [10] | [11] | [12] | [13] | [14] | [15] | [16] | [17] | [18] | [19] | [20]

O=C(O)c1ccc2c(c1)C(=O)OC2=O
inactive: [1] | [2] | [3] | [4] | [5] | [6] | [7] | [8] | [9] | [10] | [11] | [12] | [13] | [14] | [15] | [16] | [18] | [19] | [20]

O=S(=O)(O)c1ccc(O)cc1
inactive: [1] | [2] | [3] | [4] | [5] | [6] | [7] | [8] | [9] | [10] | [11] | [12] | [13] | [14] | [15] | [16] | [17] | [18] | [19] | [20]
